DT40 TDP1 no CPT = qHTS for Inhibitors of human tyrosyl-DNA phosphodiesterase 1 (TDP1): qHTS in cells in absence of CPT | DT40 Tdp1-/- hTDP1 cells, no CPT, ATP luminescence, 48 h | actives 15% (n = 420,000) | Potency, µM (top dose mostly 46.2 µM), inactives show at the highest dose activity change, negative = growth inhibition, actives largely listed as inhibitors | AID 686978, 2013; note: potency is the fitted concentration of half-maximal effect; nearly all actives have a fitted effect of over 55% in size
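Compound effects on proliferation are scored in DT40 Tdp1-/-;hTDP1 cells in the absence of CPT. ATP levels (CellTiter-Glo luminescence) are recorded after a ≥48 hr, 37 °C incubation.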
ELG1 DNA repair = inhibitors of ELG1-dependent DNA repair in HEK293T cells; actives 2.3% (n = 330,000); HEK293T ELG1-luciferase reporter, luminescence, 16 h; DNA damage induced by 5-fluorouridine; Potency, µM (titrated, usually from 46.1 µM), for inactives: at the top dose activity change, negative = inhibition, usual class: inhibitors; note: potency is the fitted concentration of half-maximal effect; nearly all actives have a fitted effect of over 55% in size
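Luminescence from the luciferase reporter, measured 30 min after ONE-Glo reagent at room temperature, was the read-out. Beforehand, 2,000 cells per well were exposed for 16 hr at 37 °C to 5-fluorouridine together with compound or vehicle.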
TDP1 cell CPT = growth inhibition of DT40 Tdp1-/-;hTDP1 cells with camptothecin (screen for TDP1 inhibitors); chicken DT40 Tdp1-/-;hTDP1 cells + 20 nM CPT, ATP luminescence, 48 h; Potency, µM (titrated, usually from 46.2 µM), for inactives: top-dose activity change, negative = growth inhibition, most hits filed as inhibitors; actives 12% (n = 420,000); AID 686979; note: potency is the fitted concentration of half-maximal effect; nearly all actives have a fitted effect of over 55% in size
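Chicken DT40 Tdp1-/- cells complemented with human TDP1, 400 cells/well, exposed to compounds plus 20 nM camptothecin for at least 48 h at 37 C; viability read as ATP content by CellTiter-Glo luminescence.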
IL1B secr inh = inflammasome signaling inhibition, IL-1 beta readout; THP-1 LPS/ATP IL-1B secretion, AlphaLISA, 16 h; stronger effect = lower value; activity change, % at 57.5 µM; actives 4.7% (n = 360,000); in the data active = activity change below about -50%; inconclusive = mostly about -30% to -49%
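Secreted IL-1B measured by AlphaLISA bead assay after 16 h compound exposure of THP-1 cells; compounds (final up to 57.5 uM) added 1 h before LPS (250 ng/mL) and ATP (1.25 mM) stimulation; lower signal means less secretion.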
HT1080-NT tox = kills 2HG-producing HT-1080-NT fibrosarcoma cells; HT-1080-NT fibrosarcoma viability, CellTiter-Glo ATP luminescence, 48 h; Potency, µM (series often up to 46.1 µM), without a hit: top-dose activity, negative = less viability, actives largely listed as cytotoxic; actives 1.6% (n = 360,000); AID 686970;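 note: NT is the 2HG producing partner of a matched IDH1 knockdown line; potency is the fitted concentration of half-maximal effect; 0% = DMSO-treated cells and -100% = media-only wells without cells; nearly all actives have a fitted effect of over 55% in size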
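Toxicity toward the 2HG-producing NT line was scored as %Activity, normalised to DMSO and no-cell wells, from CellTiter-Glo luminescence after 48 hours' treatment.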
HT1080 IDH1KD tx = HT-1080 IDH1 knockdown cell toxicity (counter line). Potency, µM (series often up to 46.1 µM), for inactives: top-dose activity, negative = toxicity, usual class: cytotoxic. HT-1080 IDH1 knockdown viability, ATP luminescence, 48 h. actives 2% (n = 360,000);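 note: potency is the fitted concentration of half-maximal effect; 0% = DMSO wells and -100% = cell-free medium wells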
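Assay cells: HT-1080 with IDH1 knockdown, 750 per well, RPMI/5% FBS. Exposure: 48 h at 37 °C following 2 h pre-incubation. Read: CellTiter-Glo luminescence; fitted concentration-response, curve class assigned.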
* = called active by the depositor; ! = a repeat was not active. A selection: hits, their analogues and other compounds. The true share with any hit is near 19%. Unless noted, calls come from the whole dose curve; as a rule, active = well fitted curve in the direction sought with a large enough effect; inconclusive = small, poorly fitted or top-dose-only effect, or another doubt; inactive = no such curve, though single readings can be large; an effect the other way counts as inactive or inconclusive. Unless noted, % is set by controls: 0 for no effect and ±100 for the full control effect.

C/C(=N\Nc1ccc(Cl)c(Cl)c1)c1ccc(-n2ccnc2)cc1 was read as DT40 TDP1 no CPT inconclusive, ELG1 DNA repair 16.1%, TDP1 cell CPT inconclusive, IL1B secr inh -65.1*, HT1080-NT tox -22.7% and HT1080 IDH1KD tx -25.5%.
For Cc1nn(C(=O)CCC(=O)NCCc2ccccc2)c2ccccc12 the results were DT40 TDP1 no CPT 12.4%, ELG1 DNA repair 14.1%, TDP1 cell CPT 2.1%, IL1B secr inh -4.1, HT1080-NT tox 4.1% and HT1080 IDH1KD tx 9.6%.
For CCCCOc1ccc(C(=O)NCC(=O)NCC(=O)OCC)cc1 the results were DT40 TDP1 no CPT inconclusive, ELG1 DNA repair -1.3%, TDP1 cell CPT 16.4µM*, IL1B secr inh 20.3, HT1080-NT tox -11.2% and HT1080 IDH1KD tx -3.4%.
`CCN1CCCC1CN(Cc1cc2cc(C)cc(C)c2[nH]c1=O)C(=O)Nc1ccccc1OC` (stereo unspecified) gave DT40 TDP1 no CPT 20.6µM*, ELG1 DNA repair inconclusive, TDP1 cell CPT 13µM*, IL1B secr inh inconclusive, HT1080-NT tox -24.0% and HT1080 IDH1KD tx inconclusive.
`CN(C)CCc1c[nH]c2ccc(CS(=O)(=O)N3CCCC3)cc12` gave DT40 TDP1 no CPT -8.5% and TDP1 cell CPT -4.6%.
For COCCN(C(=O)COC(=O)c1ccc(Cl)s1)c1c(N)n(Cc2ccccc2)c(=O)[nH]c1=O the results were DT40 TDP1 no CPT 0.8%, ELG1 DNA repair inconclusive, TDP1 cell CPT -5.8%, IL1B secr inh -6.7, HT1080-NT tox -0.5% and HT1080 IDH1KD tx -4.8%.
For CC(=O)Nc1cccc(C(=O)NC2CCCc3c2cnn3-c2cc(C)cc(C)c2)c1 (stereo unspecified) the results were DT40 TDP1 no CPT 3.3%, ELG1 DNA repair -15.0%, TDP1 cell CPT 5.4%, IL1B secr inh 17.1, HT1080-NT tox -1.1% and HT1080 IDH1KD tx -2.3%.
Screening O=C1CC(c2ccc(Cl)cc2)Oc2ccc(Cl)cc21 (stereo unspecified) returned DT40 TDP1 no CPT inconclusive, TDP1 cell CPT inconclusive, IL1B secr inh -87.2*, HT1080-NT tox inconclusive and HT1080 IDH1KD tx inconclusive.
Cc1ccc(-c2nc(CCNC(=O)c3ccco3)cs2)cc1 was read as DT40 TDP1 no CPT inconclusive, ELG1 DNA repair inconclusive, TDP1 cell CPT 2.1%, IL1B secr inh -2.1, HT1080-NT tox 6.8% and HT1080 IDH1KD tx -0.1%.
For COc1ccc(-c2nc(-c3ccccn3)no2)cc1 the results were DT40 TDP1 no CPT inconclusive, ELG1 DNA repair inconclusive, TDP1 cell CPT 14.6µM*, IL1B secr inh -1.5, HT1080-NT tox 8.2µM* and HT1080 IDH1KD tx 9.2µM*.
`Cc1cccc[n+]1CC(=O)c1ccc(NC(=O)c2ccccc2)cc1` gave DT40 TDP1 no CPT inconclusive, ELG1 DNA repair -8.2%, TDP1 cell CPT inconclusive, IL1B secr inh 22.7, HT1080-NT tox 3.8% and HT1080 IDH1KD tx -6.3%.
For CCOC(=O)C1=CC[C@@H](c2ccccc2)N(S(=O)(=O)c2ccc(C)cc2)[C@H]1c1ccc(C#N)cc1 the results were DT40 TDP1 no CPT 9.2µM*, TDP1 cell CPT 11.6µM*, IL1B secr inh 38.2, HT1080-NT tox -0.9% and HT1080 IDH1KD tx 3.3%.
O=C(Nc1cccc(-c2cccc(F)c2)c1)C1CCN(C2CCOCC2)CC1 was read as DT40 TDP1 no CPT inconclusive, ELG1 DNA repair 8.2%, TDP1 cell CPT inconclusive, IL1B secr inh -0.6, HT1080-NT tox inconclusive and HT1080 IDH1KD tx -24.5%.
CN(C)C(CNC(=O)c1ccc(NS(=O)(=O)c2ccc3[nH]c(=O)[nH]c3c2)cc1)c1ccccc1 (stereo unspecified) was read as DT40 TDP1 no CPT inconclusive, ELG1 DNA repair 1.1%, TDP1 cell CPT -24.1%, IL1B secr inh 0.0, HT1080-NT tox 10.7% and HT1080 IDH1KD tx 5.9%.
`CCOC(=O)N1CCN(C(=O)c2cc(COc3cccc(C(F)(F)F)c3)on2)CC1` gave DT40 TDP1 no CPT 16.4µM*, ELG1 DNA repair inconclusive, TDP1 cell CPT inconclusive, IL1B secr inh -22.4, HT1080-NT tox 2.1% and HT1080 IDH1KD tx 1.7%.
